In PubChem BioAssay (NCI):
The panel holds about 83,000 compounds, 20% with a hit somewhere; the sample as a whole holds those more often.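 Method: cells in 96-well plates; compound added at one concentration; 48 h incubation; percent growth measured; values under 10 scored active.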 Activity calls are given as the source filed them.

The compounds below were run on HOP-62 NSCLC (assay: NCI-60 one-dose screen, 48 h (100 = growth as untreated, 0 = no growth, -100 = all killed)). Details: 10 µM.
Method: Growth inhibition of the HOP-62 human Non-Small Cell Lung tumor cell line is measured as a screen for anti-cancer activity. Cells are grown in 96 well plates and exposed to the test compound for 48 hours. Compounds are tested at a single concentration, which is 10^-5 M for most compounds. The reported endpoint is percent growth (GI% or GIPRCNT), where numbers from 0 - 100% represent growth inhibition, and numbers from -100% - 0 represent cell death. For example, a value of 40 represents 60% growth inhibition. A value of 0 means no net growth occurred over the course of the experiment. A value of -40 indicates 40% of cells at the beginning of the experiment died by the end of the experiment. A value of -100 means all cells are dead at the end of the experiment.
NCI-60 Human Tumor Cell Lines Screen was performed using the standard one-dose NCI protocol, which is described in more detail at https://dtp.cancer.gov/discovery_development/nci-60/default.htm.
Compounds with GIPRCNT values below 10 were considered active. Activity score was based on GIPRCNT using the following formula: […]
Score is 0 for GIPRCNT values of 100 or above, 50 for GIPRCNT values of 0, and 100 for GIPRCNT values of -100.
For `COc1ccc(-c2cc(-c3cc(C(=O)c4ccccc4)n4ccc(C)cc34)nc(N)c2C#N)cc1`, the growth was 29.7% (inactive).
With `CC(=O)Nc1ccc(-c2cn(-c3cccc(C(=O)Nc4ccc(F)c(C(F)(F)F)c4)c3)nn2)cn1` the growth was 87.7% (inactive).
With `COc1cccc(/C=C2\N=C(C)N(CCc3ccc(S(N)(=O)=O)cc3)C2=O)c1` the growth was 93.5% (inactive).
`COC1=C[C@@]23CCC(=O)N2CCc2cc4c(cc2[C@H]3[C@H]1OC(=O)C(C)(C)O)OCO4` was tested, and the growth was 89.2% (inactive).
For `COC[C@@H](CC(C)C)N=C1N/C(=C\c2ccc3ncsc3c2)C(=O)N1C`, the growth was -9.28% (active).
In the case of `O=C(c1ccc(Cl)cc1)C1[C@H](c2ccc(Br)cc2)[C@@H](c2ccccc2)NC12C(=O)Nc1ccc(Br)cc12` (stereo not given in full), the growth is reported as -80.3% (active).
`COc1ccc(N2N=C(c3ccc4c(c3)OCCO4)CC2c2cccc(NC(=O)CCCNS(=O)(=O)c3ccc(F)cc3)c2)cc1` (stereo not given) was tested, and the growth was 89.6% (inactive).
`Clc1ccc2c(N/N=C/c3c[nH]c4ccc(Br)cc34)ccnc2c1` was tested, and the growth was -59.1% (active).
In the case of `Cc1ccc(/C=C/C(=O)c2ccc(NC(=O)CSc3nnc(-c4c[nH]c5ccccc45)n3-c3ccccc3)cc2)c(C)c1`, the growth is reported as 99.4% (inactive).
For `N#Cc1c(NC(=O)c2ccc(C(F)(F)F)cc2C(F)(F)F)sc2c1CCC(=O)C2`, the growth was 7.49% (active).
`Cc1ccc(-c2nc(Nc3ccc(S(N)(=O)=O)cc3)c3ccccc3n2)cc1` was tested, and the growth was 66.7% (inactive).
In the case of `O=C1Nc2ccc(Cl)cc2/C1=C/c1ccc(OCc2ccccn2)cc1`, the growth is reported as 45.6% (inactive).
`CC(=O)NCC1=C(C)C=C2C(=O)[C@](C)(O)C3(CC3)C(C)=C21` was tested, and the growth was -54.4% (active).
For `O=C(Cn1cc(CSc2nnc3oc4ccccc4n23)nn1)Nc1ccc(Br)cc1`, the growth was 38.5% (inactive).
For `COc1ccc(/C=C/C(=O)c2ccc(S(=O)(=O)NCCNc3nc(Nc4ccc(F)cc4)nc(N(C)C)n3)cc2)cc1`, the growth was 51.2% (inactive).
In the case of `O=C(Nc1ccc(OCC(=O)c2ccccc2)cc1)Nc1ccc(Cl)c(C(F)(F)F)c1`, the growth is reported as 27.9% (inactive).
For `COc1cc(C2CC(c3ccccc3)=Nc3c(N)nc(N)nc3N2)ccc1Oc1nc(Nc2ccc(F)cc2)nc(N(C)C)n1` (stereo not given), the growth was 85.7% (inactive).
With `O=C(CS(=O)(=O)c1oc(-c2ccc(Cl)cc2)nc1S(=O)(=O)c1ccc(Cl)cc1)N1CCOCC1` the growth was 84.3% (inactive).
`CC1=N/C(=C\c2ccc(N(C)C)cc2)C(=O)N1CCc1ccc(S(N)(=O)=O)cc1` was tested, and the growth was 84.4% (inactive).
For `COc1ccc(-c2c(N)c(=O)n(C)c3ccccc23)cc1`, the growth was 75.3% (inactive).
`CN1C(=O)/C(=C/c2ccc3ncsc3c2)NC1=NC12CC3CC(CC(O)(C3)C1)C2` was tested, and the growth was 16.7% (inactive).
In the case of `COc1ccc(-c2nc(-c3ccccc3)c(-c3ccccc3)n2-c2ccc(S(=O)(=O)Nc3ncccn3)cc2)cc1OC`, the growth is reported as 76.9% (inactive).
For `CN(CCF)c1ccc(/C=C/C(=O)c2ccc(N)cc2O)cc1`, the growth was 106% (inactive).
For `Cc1cc(C)nc(/N=C(\N)Nc2ccc(S(=O)(=O)Nc3nc(C)cc(C)n3)cc2)n1`, the growth was 104% (inactive).
`Cc1ccc([N+](=O)[O-])c(C(=O)Nc2ccc(-c3ccc4c(c3)NC(=O)/C4=C\c3ccc[nH]3)cc2)c1` was tested, and the growth was 86% (inactive).
`COc1cc2c(c(OC)c1OC)C(=O)CC(c1cccc(NC(=O)c3cccc(N)c3)c1)O2` (stereo not given) was tested, and the growth was 100% (inactive).
With `COc1cc(/C=C/C(=O)c2ccc(C(F)(F)F)cc2)ccc1Oc1nc(Nc2ccc(F)cc2)nc(N(C)C)n1` the growth was 102% (inactive).
For `CC(=O)c1cc(C(=O)N2c3ccccc3Sc3ccccc32)n2ccc(C)cc12`, the growth was 58.6% (inactive).
With `O=C(Nc1cccc(C(F)(F)F)c1)c1cncc(C#Cc2cnc3ccc(N4CCOCC4)nn23)c1` the growth was 6.8% (active).
In the case of `Cc1ccc(/C=C(\C#N)n2nnc3c(F)cccc32)cc1`, the growth is reported as 17.8% (inactive).
`Cc1ccc(C(C)C)cc1NC(=O)c1ccccc1O` was tested, and the growth was 54.4% (inactive).
With `COc1cc(/C=C/C(=O)c2ccc(NC(=O)CSc3nnc(-c4c[nH]c5ccccc45)n3-c3ccccc3)cc2)cc(OC)c1OC` the growth was 101% (inactive).
`O=c1oc2ccccc2cc1-c1csc(N=Nc2c(O)[nH]c3ccc(Br)cc23)n1` was tested, and the growth was 40.2% (inactive).
With `O=c1oc2ccc(-c3ccc(F)cc3F)cc2c(=O)n1-c1ccc(Cl)c(C(F)(F)F)c1` the growth was -18.8% (active).
With `Cc1cccc(NC(=O)CSc2nc3ccc(F)cc3c(=O)n2-c2ccc(Cl)cc2)c1C` the growth was 26.5% (inactive).
In the case of `CCCCOc1ccc(Nc2nc3ccccc3nc2Nc2ccc(OCCCC)cc2)cc1`, the growth is reported as 98.9% (inactive).
With `Cc1ccc(CSc2nc(-c3ccc(F)cc3)c(C#N)c(=O)[nH]2)cc1` the growth was 102% (inactive).
`COc1ccc2[nH]c(O)c(N=NC(=O)COc3ccc(NC(=O)Nc4ccc(Cl)c(Cl)c4)cc3)c2c1` was tested, and the growth was -36% (active).
For `CC1(c2ccccc2)NC(=O)N(CC(=O)Nc2ccc(C(=O)/C=C/C=C/c3ccccc3)cc2)C1=O` (stereo not given), the growth was 77.2% (inactive).
With `CCC(C)S(=O)(=O)c1oc(-c2ccc(C)cc2)nc1S(=O)(=O)c1ccccc1` (stereo not given) the growth was 28.7% (inactive).
